An excerpt weighted towards active compounds, which were near 1.7% of everything screened.
GLP-1R inv ag: inverse agonists of human GLP-1 receptor. P43220. HEK293 GLP-1R CRE-luciferase, luminescence, 24 h; GLP-1R form is constitutively active. Potency, µM (doses to about 38.3 µM), hits mostly inhibitors. 410,000 compounds, 1.6% hits. AID 624417; note: nearly all actives have a fitted effect of over 55% in size
Target sequence (P43220 whole entry, looked up): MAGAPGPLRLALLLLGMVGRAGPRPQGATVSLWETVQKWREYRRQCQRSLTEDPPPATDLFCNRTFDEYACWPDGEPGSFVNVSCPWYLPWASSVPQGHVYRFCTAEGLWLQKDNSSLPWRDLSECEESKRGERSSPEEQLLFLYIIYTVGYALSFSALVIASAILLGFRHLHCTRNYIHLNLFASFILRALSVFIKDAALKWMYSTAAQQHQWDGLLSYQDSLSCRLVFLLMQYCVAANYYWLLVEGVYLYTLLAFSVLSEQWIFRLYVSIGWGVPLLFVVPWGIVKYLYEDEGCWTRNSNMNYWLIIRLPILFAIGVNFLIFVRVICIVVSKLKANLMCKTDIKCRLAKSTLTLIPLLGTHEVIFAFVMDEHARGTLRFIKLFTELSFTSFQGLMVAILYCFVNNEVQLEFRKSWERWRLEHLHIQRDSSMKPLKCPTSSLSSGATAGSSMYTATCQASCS
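Seeding at 200 cells/uL, 12 h culture, 24 hr compound treatment, then luciferase reagent and a luminescence read; cells are HEK293 stably expressing a constitutively active GLP-1R plus cAMP-responsive luciferase.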
HEK293 tox: cytotoxicity counter-screen for GLP-1 receptor inverse agonists; HEK293 cAMP-luciferase reporter cells, luminescence, 24 h; 410,000 compounds, 0.13% hits; Potency, µM (titrated, usually from 38.3 µM), most hits filed as inhibitors;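 note: loss of luciferase light is scored as toxicity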
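Seeding density was 200 cells/uL; after overnight-length (12 h) culture, 23 nL compounds went on for 24 h at 37 °C. Readout used a luciferase detection reagent, luminescence taken after 12 min at room temperature.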
GLP1R ag: agonists of human GLP-1 receptor; P43220; HEK293 GLP-1R CRE-luciferase, luminescence, 4-6 h; cells express a hypersensitive GLP-1R form; Potency, µM (top dose mostly 45.6 µM), usual class: activators; 380,000 compounds, 0.007% hits; AID 624172
Of the large screens only hits and unclear results are named; the others gave an inactive call. Calls come from the whole dose curve; as a rule, active = well fitted curve in the direction sought with a large enough effect; inconclusive = small, poorly fitted or top-dose-only effect, or another doubt; inactive = no such curve, though single readings can be large; an effect the other way counts as inactive or inconclusive.

CCCCC[C@@H]1CCCCC[C@@H](O)C[C@@H](O)[C@H](O)/C=C/C(=O)O1	none
COC(=O)C1=C(c2ccc(OC(F)(F)F)cc2)C[C@@H]2CC[C@H]1N2C(=O)NC1CCCCC1	GLP-1R inv ag 13µM
Cc1ccc(NC(=O)CN(C)C(=O)Cn2ncc(Cl)c(Cl)c2=O)cc1	GLP-1R inv ag inconclusive, HEK293 tox inconclusive
CNCCCOc1ccc(Cl)cc1C(C)(C)C	GLP-1R inv ag 3.5µM, HEK293 tox inconclusive
COC(=O)C(O)(c1ccc(NC(=S)NC(=O)c2ccc(Cl)cc2Cl)c(C)c1)C(F)(F)F (stereo not given)	GLP-1R inv ag inconclusive, HEK293 tox inconclusive
CN1CCN(CCCN2c3ccccc3Sc3ccc(C(F)(F)F)cc32)CC1	GLP-1R inv ag 8.9µM, HEK293 tox inconclusive
CCN(CC)c1ccc(/C=C/C(=O)C2C(=O)C=C(C)OC2=O)cc1 (stereo not given)	none
CC(C)Oc1ccc(C(=O)Nc2ccc3c(c2)CCCN3C(=O)c2cccs2)cc1	GLP-1R inv ag inconclusive (no result: GLP1R ag)
COC(=O)C1=C(c2ccc(OC(F)(F)F)cc2)C[C@@H]2CC[C@H]1N2C(=O)NCc1ccc(F)cc1	GLP-1R inv ag inconclusive
COc1cccc(CNC(=O)c2cc3c(-c4ccccc4F)nn(C)c3s2)c1	GLP-1R inv ag inconclusive (no result: GLP1R ag)
COCc1cc(C)nc(SCC(=O)Nc2nc(C)cs2)c1C#N	GLP-1R inv ag inconclusive
O=C1OCCC1Sc1nc(-c2ccccc2)cs1 (stereo not given)	none
O=c1c2ccccc2nc(-c2cccs2)n1-c1ccccc1	GLP-1R inv ag 2µM
C[N+](C)(C)CCOC(=O)C(O)(c1ccccc1)c1ccccc1	none (no result: GLP-1R inv ag, HEK293 tox)
COc1ccc(OC)c(C[C@H](C)N)c1	none (no result: GLP-1R inv ag, HEK293 tox)
Clc1ccc(CC[C@H](Cn2ccnc2)Sc2c(Cl)cccc2Cl)cc1	none (no result: GLP-1R inv ag, HEK293 tox)
C[C@H]1[C@@H]2Cc3ccc(O)cc3[C@]1(C)CCN2CCc1ccccc1	none (no result: GLP-1R inv ag, HEK293 tox)
Cc1ccc(NS(=O)(=O)c2cc(C(=O)Nc3cccc([N+](=O)[O-])c3)ccc2C)cc1	GLP-1R inv ag inconclusive, HEK293 tox inconclusive
COCCNCCOc1ccc(C(C)(C)c2ccccc2)cc1	GLP-1R inv ag 10µM
Cc1c(N)nc([C@@H](CC(N)=O)NC[C@H](N)C(N)=O)nc1C(=O)N[C@H](C(=O)N[C@H](C)[C@H](O)[C@H](C)C(=O)N[C@@H](C(=O)NCCc1nc(-c2nc(C(=O)NCCC[S+](C)C)cs2)cs1)[C@H](C)O)[C@H](O[C@@H]1O[C@@H](CO)[C@@H](O)[C@H](O)[C@@H]1O[C@H]1O[C@H](CO)[C@H](O)[C@H](OC(N)=O)[C@@H]1O)c1cnc[nH]1	none (no result: GLP-1R inv ag, HEK293 tox)
CN(CC(O)CON=C1c2ccccc2-c2ccccc21)S(=O)(=O)c1ccc(Br)cc1 (stereo not given)	GLP-1R inv ag inconclusive, HEK293 tox inconclusive
Cc1cccc(N2C(=O)CSC23C(=O)N(CC(=O)Nc2cccc(Cl)c2)c2ccccc23)c1 (stereo not given)	GLP-1R inv ag inconclusive
CCCc1cc(C(=O)Nc2c(C)nn(Cc3ccc(Cl)c(Cl)c3)c2C)no1	GLP-1R inv ag 10µM, HEK293 tox inconclusive (no result: GLP1R ag)
COC(=O)C1=C(c2ccc(OC(F)(F)F)cc2)C[C@@H]2CC[C@H]1N2C(=O)NCc1cccc2ccccc12	GLP-1R inv ag 7.9µM
CCC(=C(c1ccc(OC)cc1)c1ccc(OC)cc1)c1cn(CC(O)CN2CCN(C)CC2)c2ccccc12 (stereo not given)	GLP-1R inv ag 10µM, HEK293 tox inconclusive
O=C(NN=Cc1ccc(N(CCCl)CCCl)cc1)c1cc(=O)[nH]c(=O)[nH]1	GLP-1R inv ag inconclusive
O=C(Cn1ncc(Cl)c(Cl)c1=O)NCC1CCCCC1	GLP-1R inv ag inconclusive, HEK293 tox 10µM
CCOC(=O)C(O)(c1ccc(NC(=S)NC(=O)c2ccc(Cl)cc2Cl)c(C)c1)C(F)(F)F (stereo not given)	GLP-1R inv ag 4µM, HEK293 tox inconclusive
C[C@@H]1C[C@@H]([C@H](O)CC2CC(=O)NC(=O)C2)C(=O)[C@@H](C)C1	GLP-1R inv ag 0.79µM
CCNc1nc(N)c(C(=O)c2ccc(Cl)s2)s1	GLP-1R inv ag inconclusive, HEK293 tox inconclusive
CCc1ccc(NC(=O)c2ccc3oc(=O)n(Cc4ccccc4)c3c2)cc1	GLP-1R inv ag inconclusive (no result: GLP1R ag)
CCN(CC)CCNC(=O)c1cc2c(-c3ccc(Cl)cc3)nn(C)c2s1	GLP-1R inv ag 5.6µM, HEK293 tox inconclusive
CCCCn1c(=O)c(C(=O)Nc2cccc(C)c2)c(O)c2ccccc21	none
CSc1ccc(C(=O)C2CCCN(Cc3cnc(SC)nc3)C2)cc1 (stereo not given)	GLP-1R inv ag inconclusive
COc1cc(C2NCc3ccccc3-n3cccc32)ccc1O (stereo not given)	GLP-1R inv ag 10µM
CCc1ccc(CNC(=O)c2ccc3c(c2)N=C(C)c2cc(C)ccc2S3)cc1	GLP-1R inv ag inconclusive
COc1ccc(C2NCc3ccccc3-n3cccc32)cc1 (stereo not given)	GLP-1R inv ag inconclusive
Cc1[nH]c2c(Cl)cccc2c1CCN	GLP-1R inv ag inconclusive
COC(=O)C1=C(c2ccc(OCc3ccccc3)cc2)C[C@@H]2CC[C@H]1N2C(=O)NCCN1CCOCC1	none
C=CCC1(O)CCC2C3CCC4=CC(=O)CCC4=C3C=CC21C (stereo not given)	none (no result: GLP-1R inv ag, HEK293 tox)
CCOC(=O)c1c(C)n(-c2ccc(OC)cc2)c2ccc(O)c(CN(C)C)c12	GLP-1R inv ag 5.6µM, HEK293 tox inconclusive

Screening data (PubChem BioAssay)
